# Screening data: PubChem, National Center for Advancing Translational Sciences (NCATS)
# S2 tox – reduces viability in counter-screen for ATXN expression inhibitors. S2 cells (HEK-293 line with an ATXN2-luciferase reporter) viability, CellTiter-Fluor protease fluorescence, 24 h. Potency, µM (highest dose often 56.7 µM), usual class: cytotoxic. actives 0.49% (n = 400,000). AID 651635; note: potency is the fitted concentration of half-maximal effect; nearly all actives have a fitted effect of over 40% in size
# ATXN2 expr inh – inhibitors of ATXN2 expression; HEK-293 ATXN2-luciferase reporter, luminescence, 24 h; Potency, µM (series often up to 57 µM), without a hit: at the highest dose activity change, negative = inhibition, most hits filed as inhibitors; actives 0.72% (n = 360,000); AID 1745845; note: potency is the fitted concentration of half-maximal effect; % is set by controls: 0 for no effect and ±100 for the full control effect; nearly all actives have a fitted effect of over 55% in size
#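 qHTS (up to 57 uM final) was run with 24 h compound exposure of reporter cells at 37 °C. Each well was multiplexed: SteadyGlo luminescence measured ATXN2-luciferase expression after a fluorogenic Gly-Phe-AFC viability readout (25 uM final).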
# TGFb SMAD3 inh – TGF-b pathway inhibition; HepG2 CAGA-GFP TGF-b/SMAD3 reporter, GFP fluorescence, 18 h; TGF-beta stimulated, 500 pg/mL final; Potency, µM (top dose mostly 46.1 µM), for the others: at the highest dose activity, negative = inhibition, most hits filed as inhibitors; actives 1.2% (n = 410,000); AID 588855; note: potency is the fitted concentration of half-maximal effect; % is set by controls: 0 for no effect and ±100 for the full control effect; nearly all actives have a fitted effect of over 65% in size
#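 Inhibition of TGF-beta-driven CAGA-GFP reporter expression in HEPG2 cells is measured by cellular GFP fluorescence after 18 h stimulation with 500 pg/mL recombinant TGF-beta in 1% FBS medium at 37 degrees C.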
# HepG2 viability – counter-screen for TGF-b inhibitors: cytotoxicity in HepG2 cells; HepG2 CAGA-GFP viability, ATP luminescence, 18 h; Potency, µM (titrated, usually from 46.1 µM), for inactives: at the top dose activity change, negative = cytotoxicity, usual class: cytotoxic; actives 0.76% (n = 410,000); note: potency is the fitted concentration of half-maximal effect
#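 CellTiter-Glo luminescence gave cytotoxicity after 18 hours at 37 degrees C. The cells were HepG2 CAGA-GFP in 1% FBS DMEM, stimulated with 500 pg/mL TGF-beta after compound addition. %Activity was normalised to no-cell wells (complete cell-killing) and DMSO (no toxicity), and curves were fitted and classified.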
# CtBP-E1A inh – inhibitors of CtBP/E1A interaction | actives 0.49% (n = 340,000) | AlphaScreen GST-E1A/His-CtBP binding, 1536-well; hits give low values | activity change, % (no concentration beside the values); in the data active = activity change below about -65%; inconclusive = mostly about -30% to -63%; note: % is set by controls: 0 for no effect and ±100 for the full control effect
#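 Steps: dispense buffer (Tris pH 8.0, NaCl 300 mM, TCEP 1 mM, BSA, Tween 20); add 5X protein mix (GST-E1A, His-CtBP, 125 nM each); pin 23 nL compound; 2 h at 37 °C, dark; add 5X beads (50 ug/mL); 1 h; read.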
# Six1-Eya2 inh – Six1/Eya2 interaction inhibition. AID 651725. activity change, % (test concentration not listed). AlphaScreen GST-Six1/His-Eya2 binding, biochemical; hits give low values. Q15475+O00167. actives 0.56% (n = 360,000); in the data active = activity change below about -65%; inconclusive = mostly about -30% to -63%; note: % is set by controls: 0 for no effect and ±100 for the full control effect
#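 GST-Six1 + His-Eya2 (5X stock: 250/500 nM); Tris pH 8.0, 300 mM NaCl, 0.05% BSA, 0.02% Tween 20; GSH donor/Ni acceptor beads; 1 h 37 °C dark; AlphaScreen readout.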
# Active calls of the source: *; i = inactive; ? = inconclusive; . = no result shown; [ ] = another dose, or the depositor's remark. Sampled rows, rich in hits. Any-hit rate of the full collection: about 2.8%. Unless noted, calls come from the whole dose curve; as a rule, active = well fitted curve in the direction sought with a large enough effect; inconclusive = small, poorly fitted or top-dose-only effect, or another doubt; inactive = no such curve, though single readings can be large; an effect the other way counts as inactive or inconclusive.
SMILES,S2 tox,ATXN2 expr inh,TGFb SMAD3 inh,HepG2 viability,CtBP-E1A inh,Six1-Eya2 inh
O=C(CSc1nc(-c2ccc(F)cc2)[nH]c1-c1ccc(F)cc1)Nc1ccc2c(c1)OCCO2,.,?,7.9µM*,-57%,.,.
CCC1CN(CCC(=O)NC2CCOC(C)(C)C2)Cc2cc(OC)ccc2O1 (stereo not drawn),i,.,.,.,.,.
COc1ccc(O)c(/C=N/NC(=O)c2ccc(OCc3cccc(Br)c3)cc2)c1,?,3.2µM*,-5%,-38%,3,0
CCN(CC)c1ccc(/C=C/c2nccc3ccccc23)cc1,.,.,162%,-55%,.,.
OC[C@@H]1CN(Cc2ccccc2)C[C@H](n2cnc3c(NC4CC4)ncnc32)O1,i,6%,5%,0%,-15,8
Cc1nc(NCc2ccc3nsnc3c2)sc1-c1ccn(C)n1,i,.,.,.,.,.
O=C1CCC[C@@H]2C[C@@]3(C[C@@H]4CCN1[C@H]24)Nc1cc(Cl)c(Cl)cc1NC3=NCc1ccccc1,.,0%,11µM*,-32%,0,-18
O=C(Nc1ccccc1Cl)c1cc(C2CCCCN2C(=O)c2ccccc2)on1 (stereo not drawn),i,-23%,?,-10%,1,-3
O=C(Cn1nc2c(cc1=O)CCCC2)Nc1ccccc1C(F)(F)F,.,.,0%,-12%,.,.
Cc1nc2ccccc2n1/N=C/c1ccc([N+](=O)[O-])s1,.,21µM*,6.3µM*,-62%,4,3
CC1(S(=O)(=O)O)CC(=O)c2ccccc2C1=O (stereo not drawn),.,25µM*,?,-103%,-29,-2
COc1cccc(-c2nn(C)c3sc(C(=O)NCCCN(C)Cc4ccccc4)cc23)c1,?,28µM*,-11%,-22%,?,?
COc1ccc2c(c1)CCc1c(C(=O)NCc3ccc(Cl)cc3)noc1-2,i,-6%,-8%,-5%,2,8
O=C(Nc1ccc(S(=O)(=O)N2CCCC2)cc1)c1ccc([N+](=O)[O-])o1,.,?,?,13µM*,-9,-1
CC(=O)/C=C/c1ccc2ccccc2n1,i,2%,?,20µM*,0,2
CCOC(=O)c1ccc(N2N=C(C)/C(=C/C=C/c3ccco3)C2=O)cc1,?,-7%,0%,-19%,5,-1
CN(Cc1ccccc1)C(=O)c1ccc(Nc2nc(C(N)COCc3ccccc3)cs2)nc1 (stereo not drawn),?,?,?,-35%,?,?
Cc1cccc(Nc2nc(N)nc(CCl)n2)c1C,?,1µM*,14µM*,-54%,-1,-2
CCN(CCO)C(=O)c1cnn(-c2ncc3c(n2)-c2ccccc2CCC3)c1C1CC1,i,.,.,.,.,.
Nc1c(NC/C=C\COc2cc(CN3CCCCC3)ccn2)c(=O)c1=O,?,3%[25.6 µM],.,.,.,.
CC(C)C[C@H]1CN([C@@H](Cc2ccccc2)CN2CCC[C@@H]2CN2C(=O)C(=O)NC[C@@H]2Cc2ccccc2)C(=O)C(=O)N1CCc1ccccc1,25µM*,?,?,-91%,-19,-22
C#CCOCCOCCOCCNc1nc(N2CCN(C(=O)CCCCCCCCCCNC(=O)[C@H]([C@@H](C)CC)n3cc(CCCCN=C(N)N)nn3)CC2)nc(N2CCN(C(=O)CCCCCCCCCCNC(=O)[C@H](CCCCN)n3cc(C)nn3)CC2)n1,20µM*,25µM*,16µM*,11µM*,-12,-7
C#Cc1ccc(-c2ccccc2F)cc1,i,6%,.,.,.,.
C=CC(=O)Nc1cccc(CN2C(=O)N(c3cc(OC)cc(OC)c3)Cc3cnc(NCCCCN(CC)CC)nc32)c1,20µM*,-20%,-7%,-71%,.,-30
